The supplement of paper PMC10849652
The full data set covers some 7,900 targets. This sample favours those with a hit. About 0.6% of all pairs of compound and target were hits.

Each target was assayed with c1cn2cc(-c3ccc4cn[nH]c4c3)nc(Nc3ccc(N4CCOCC4)cc3)c2n1 [entospletinib] (assay: log2 fold change, soluble protein after heating vs DMSO (PISA); higher = thermal stabilisation; K562 cells, 10 uM, 30 min; active = over 0.2 and 3.5 SD of the protein, either way, in both replicates (recomputed)).
Summary of the method: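 K562 cells at 2×10^6 cells/mL were treated for 30 min with 10 μM compound, and aliquots were heated for 3 min over 48°C-58°C before pooling. Extraction used PBS with 0.5% NP-40 at 4°C, and soluble protein was the supernatant after 21,000xg for 90 min, measured by TMTpro 16plex LC-MS/MS with channel sums equalised. Thermal stability values, relative to control samples and from duplicates, are log2 fold changes.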

Sequence of UniProt P53350 (P53350 whole entry, looked up): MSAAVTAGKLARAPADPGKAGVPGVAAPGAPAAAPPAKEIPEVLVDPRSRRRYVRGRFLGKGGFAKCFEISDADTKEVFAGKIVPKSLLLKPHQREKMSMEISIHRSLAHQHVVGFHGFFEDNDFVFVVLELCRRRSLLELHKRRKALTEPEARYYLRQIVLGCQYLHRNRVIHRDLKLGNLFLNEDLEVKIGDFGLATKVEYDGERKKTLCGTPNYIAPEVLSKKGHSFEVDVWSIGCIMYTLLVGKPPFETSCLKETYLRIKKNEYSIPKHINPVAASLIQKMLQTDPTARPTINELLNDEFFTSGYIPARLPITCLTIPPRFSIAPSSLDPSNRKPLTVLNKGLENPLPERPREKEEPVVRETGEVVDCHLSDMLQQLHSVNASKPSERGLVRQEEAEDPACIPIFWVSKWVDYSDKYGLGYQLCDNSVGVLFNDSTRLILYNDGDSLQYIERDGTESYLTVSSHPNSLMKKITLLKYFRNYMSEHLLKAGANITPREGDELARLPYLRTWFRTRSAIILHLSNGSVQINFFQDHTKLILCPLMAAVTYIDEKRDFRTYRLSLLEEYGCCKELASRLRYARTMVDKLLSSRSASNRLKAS
Sequence of UniProt Q9H0R6 (Q9H0R6 whole entry, looked up): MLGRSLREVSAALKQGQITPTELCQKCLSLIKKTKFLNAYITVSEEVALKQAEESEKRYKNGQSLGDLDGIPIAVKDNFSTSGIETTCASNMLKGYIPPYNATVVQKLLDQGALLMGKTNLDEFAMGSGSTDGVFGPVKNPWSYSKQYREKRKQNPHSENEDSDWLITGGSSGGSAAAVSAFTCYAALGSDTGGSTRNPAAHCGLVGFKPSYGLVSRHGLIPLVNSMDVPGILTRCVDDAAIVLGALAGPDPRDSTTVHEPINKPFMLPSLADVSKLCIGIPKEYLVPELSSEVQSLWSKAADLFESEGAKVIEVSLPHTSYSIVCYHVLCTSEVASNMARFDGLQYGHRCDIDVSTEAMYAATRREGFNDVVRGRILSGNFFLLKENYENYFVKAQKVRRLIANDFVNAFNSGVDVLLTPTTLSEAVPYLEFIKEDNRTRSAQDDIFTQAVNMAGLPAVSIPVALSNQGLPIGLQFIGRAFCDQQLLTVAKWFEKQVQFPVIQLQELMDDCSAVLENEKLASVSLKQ
Sequence of UniProt P46020 (P46020 whole entry, looked up): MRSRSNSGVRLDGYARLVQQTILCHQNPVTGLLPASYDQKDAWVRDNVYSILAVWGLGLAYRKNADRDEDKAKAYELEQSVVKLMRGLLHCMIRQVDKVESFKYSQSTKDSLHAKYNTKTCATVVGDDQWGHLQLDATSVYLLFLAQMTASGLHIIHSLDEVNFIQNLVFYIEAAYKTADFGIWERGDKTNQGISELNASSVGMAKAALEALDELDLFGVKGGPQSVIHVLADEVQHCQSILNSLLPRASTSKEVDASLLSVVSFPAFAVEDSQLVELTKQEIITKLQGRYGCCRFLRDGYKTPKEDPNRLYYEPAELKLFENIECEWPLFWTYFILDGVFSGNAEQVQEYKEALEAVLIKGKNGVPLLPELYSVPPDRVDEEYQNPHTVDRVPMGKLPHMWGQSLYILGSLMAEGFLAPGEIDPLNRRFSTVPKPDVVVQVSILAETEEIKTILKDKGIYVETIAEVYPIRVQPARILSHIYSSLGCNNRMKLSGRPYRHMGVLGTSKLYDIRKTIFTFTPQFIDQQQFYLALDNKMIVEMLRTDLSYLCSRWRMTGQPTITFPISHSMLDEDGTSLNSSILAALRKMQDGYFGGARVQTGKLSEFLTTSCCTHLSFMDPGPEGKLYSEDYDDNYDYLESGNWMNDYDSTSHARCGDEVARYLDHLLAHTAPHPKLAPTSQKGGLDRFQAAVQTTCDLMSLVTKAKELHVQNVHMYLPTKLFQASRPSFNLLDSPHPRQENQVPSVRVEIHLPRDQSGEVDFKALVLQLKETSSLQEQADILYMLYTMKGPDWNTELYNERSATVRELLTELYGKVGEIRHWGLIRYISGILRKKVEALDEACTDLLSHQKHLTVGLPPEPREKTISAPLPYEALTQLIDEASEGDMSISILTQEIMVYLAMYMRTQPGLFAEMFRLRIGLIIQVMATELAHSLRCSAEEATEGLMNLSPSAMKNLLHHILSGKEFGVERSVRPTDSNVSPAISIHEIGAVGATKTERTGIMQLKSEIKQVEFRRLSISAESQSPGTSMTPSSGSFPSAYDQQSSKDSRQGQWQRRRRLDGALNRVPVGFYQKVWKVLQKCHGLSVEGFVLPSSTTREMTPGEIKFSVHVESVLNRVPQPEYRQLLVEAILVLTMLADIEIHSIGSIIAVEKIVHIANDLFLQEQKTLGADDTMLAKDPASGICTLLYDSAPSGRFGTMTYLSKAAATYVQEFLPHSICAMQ
Sequence of UniProt Q9NR22 (Q9NR22 whole entry, looked up): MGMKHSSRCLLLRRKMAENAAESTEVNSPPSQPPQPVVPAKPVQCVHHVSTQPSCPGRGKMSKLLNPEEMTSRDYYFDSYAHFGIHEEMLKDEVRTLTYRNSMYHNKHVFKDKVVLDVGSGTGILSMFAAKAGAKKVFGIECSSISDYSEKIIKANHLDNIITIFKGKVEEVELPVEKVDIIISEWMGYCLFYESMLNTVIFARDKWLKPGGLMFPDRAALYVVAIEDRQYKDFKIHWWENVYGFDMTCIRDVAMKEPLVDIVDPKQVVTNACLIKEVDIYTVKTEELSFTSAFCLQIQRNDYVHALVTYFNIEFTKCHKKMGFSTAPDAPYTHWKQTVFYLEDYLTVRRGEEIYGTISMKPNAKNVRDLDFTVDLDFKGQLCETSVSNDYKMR
Sequence of UniProt Q15008 (Q15008 whole entry, looked up): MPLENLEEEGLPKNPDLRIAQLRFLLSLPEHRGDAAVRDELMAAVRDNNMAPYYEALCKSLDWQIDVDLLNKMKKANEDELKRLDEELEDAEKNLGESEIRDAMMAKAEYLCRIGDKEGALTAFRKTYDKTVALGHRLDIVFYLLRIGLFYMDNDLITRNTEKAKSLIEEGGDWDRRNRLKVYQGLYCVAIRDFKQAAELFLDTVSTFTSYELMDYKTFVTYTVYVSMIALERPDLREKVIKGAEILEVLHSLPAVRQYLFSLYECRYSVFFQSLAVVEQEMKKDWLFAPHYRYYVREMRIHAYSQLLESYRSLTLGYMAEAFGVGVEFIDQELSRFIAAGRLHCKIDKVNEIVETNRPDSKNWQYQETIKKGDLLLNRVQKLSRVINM
Sequence of UniProt Q9H300 (Q9H300 whole entry, looked up): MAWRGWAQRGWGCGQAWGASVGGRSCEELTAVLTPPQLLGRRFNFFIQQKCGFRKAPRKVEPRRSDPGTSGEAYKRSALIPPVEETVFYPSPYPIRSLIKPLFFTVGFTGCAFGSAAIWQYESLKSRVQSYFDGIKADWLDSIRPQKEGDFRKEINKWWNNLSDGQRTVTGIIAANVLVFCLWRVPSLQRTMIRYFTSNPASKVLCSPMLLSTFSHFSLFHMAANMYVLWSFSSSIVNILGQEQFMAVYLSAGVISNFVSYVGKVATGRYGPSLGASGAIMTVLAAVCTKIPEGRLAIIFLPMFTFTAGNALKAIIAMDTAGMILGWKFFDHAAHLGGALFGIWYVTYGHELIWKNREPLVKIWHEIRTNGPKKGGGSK
Sequence of UniProt Q10713 (Q10713 whole entry, looked up): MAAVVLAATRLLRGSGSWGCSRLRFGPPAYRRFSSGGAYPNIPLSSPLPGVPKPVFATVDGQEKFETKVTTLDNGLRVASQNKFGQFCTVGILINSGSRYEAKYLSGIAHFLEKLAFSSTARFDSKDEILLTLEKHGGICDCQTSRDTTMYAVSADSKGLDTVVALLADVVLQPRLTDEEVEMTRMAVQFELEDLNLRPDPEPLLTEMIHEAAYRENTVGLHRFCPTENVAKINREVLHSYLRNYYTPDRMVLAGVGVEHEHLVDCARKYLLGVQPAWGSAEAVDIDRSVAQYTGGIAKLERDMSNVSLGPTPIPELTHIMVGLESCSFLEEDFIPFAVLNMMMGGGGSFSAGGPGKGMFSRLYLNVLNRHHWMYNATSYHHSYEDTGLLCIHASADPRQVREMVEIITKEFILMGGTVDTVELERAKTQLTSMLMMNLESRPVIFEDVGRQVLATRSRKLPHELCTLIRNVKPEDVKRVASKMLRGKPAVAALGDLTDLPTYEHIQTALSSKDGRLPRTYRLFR
Sequence of UniProt Q8N5Y8 (Q8N5Y8 whole entry, looked up): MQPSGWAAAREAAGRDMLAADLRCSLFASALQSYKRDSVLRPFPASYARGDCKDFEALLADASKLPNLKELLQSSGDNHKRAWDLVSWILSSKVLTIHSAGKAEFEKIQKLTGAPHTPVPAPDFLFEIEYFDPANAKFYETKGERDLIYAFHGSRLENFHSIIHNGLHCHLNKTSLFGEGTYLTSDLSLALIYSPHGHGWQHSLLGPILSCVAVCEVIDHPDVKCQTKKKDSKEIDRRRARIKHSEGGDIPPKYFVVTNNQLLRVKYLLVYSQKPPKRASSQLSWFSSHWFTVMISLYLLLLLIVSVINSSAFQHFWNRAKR
Sequence of UniProt O95997 (O95997 whole entry, looked up): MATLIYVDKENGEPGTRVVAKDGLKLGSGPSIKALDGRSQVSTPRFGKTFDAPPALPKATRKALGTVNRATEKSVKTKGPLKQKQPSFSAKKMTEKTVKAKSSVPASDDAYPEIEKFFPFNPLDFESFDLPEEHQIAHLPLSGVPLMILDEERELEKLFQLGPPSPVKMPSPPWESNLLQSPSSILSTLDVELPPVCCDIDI
Sequence of UniProt Q9Y244 (Q9Y244 whole entry, looked up): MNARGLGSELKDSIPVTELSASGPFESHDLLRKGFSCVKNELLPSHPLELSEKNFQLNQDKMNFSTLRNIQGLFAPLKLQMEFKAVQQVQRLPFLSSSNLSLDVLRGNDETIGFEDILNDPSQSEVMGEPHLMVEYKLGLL
Sequence of UniProt P53801 (P53801 whole entry, looked up): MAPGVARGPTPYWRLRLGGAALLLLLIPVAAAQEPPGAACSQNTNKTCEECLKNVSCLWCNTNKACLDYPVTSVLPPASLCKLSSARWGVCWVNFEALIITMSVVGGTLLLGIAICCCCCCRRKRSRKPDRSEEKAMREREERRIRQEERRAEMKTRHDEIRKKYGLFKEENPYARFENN

log2 fold change, inactive:
PARL (UniProt Q9H300) 0.018
PHAX (UniProt Q9H814) -0.005
PLK1 (UniProt P53350) -0.022
QRSL1 (UniProt Q9H0R6) -0.008
PSMD6 (UniProt Q15008) 0.058
PMPCB (UniProt O75439) -0.043
PPP2R5C isoform 5 (UniProt Q13362) -0.012
PMPCA (UniProt Q10713) -0.046
PDS5A (UniProt Q29RF7) 0.039
PNN (UniProt Q9H307) 0.172
PRKCG (UniProt P05129) 0.044
PRPF38A (UniProt Q8NAV1) 0.036
PRMT8 (UniProt Q9NR22) 0
PTTG1IP (UniProt P53801) -0.044
PPP1R12C (UniProt Q9BZL4) 0.038
PARP16 isoform 3 (UniProt Q8N5Y8) 0.074
PTTG1 (UniProt O95997) -0.027
PHKA1 (UniProt P46020) 0.063
POMP (UniProt Q9Y244) -0.015
PI4K2A (UniProt Q9BTU6) -0.011
PSMD5 (UniProt Q16401) 0.017
PRKACB isoform 2 (UniProt P22694) -0.019
PSPC1 (UniProt Q8WXF1) 0.034
